Shown is part of a subset that was picked to be rich in hits.
Pf Dd2 growth – Plasmodium falciparum Dd2 growth inhibition. P. falciparum Dd2 growth, SYBR Green, 72 h. Potency, µM (top dose mostly 28.9 µM), inactives show at the top dose activity, negative = inhibition, most hits filed as inhibitors. 120,000 compounds, 4.3% hits; active = well fitted inhibition curve with a large enough effect;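 also: plate controls were DMSO vehicle for no effect and reference drug for full effect; nearly all actives have a fitted effect of over 65% in size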
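Infected erythrocytes (Dd2, 0.3% parasitemia, 2.5% hematocrit final) are added to compound in RPMI-1640/Albumax II medium, grown 72 h at 37C in low oxygen, then lysed with saponin/Triton-X containing SYBR Green and read by fluorescence.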
Numbers without * were called inactive; i = inactive; [ ] = remark or other dose. Potency is read from the fitted curve at half-maximal effect.

SMILES	Pf Dd2 growth
CCC1CCCCN1CCNC(=O)c1cc2c(s1)CN(C1CCCC1)C2 (stereo not drawn)	6.3µM*
CC(C)C(=O)N1CCN(c2nc3c(s2)CC(C(=O)Nc2ccc(Cl)cc2)CC3)CC1 (stereo not drawn)	i
CC(C)Cn1nc2n(c1=O)CCN(S(=O)(=O)c1ccc(C(C)(C)C)cc1)CC2	11µM*
O=C1CCN(Cc2cccc(F)c2)CCCC(c2nc(-c3cccnc3)no2)CCN1 (stereo not drawn)	-17%
CCOC(=O)c1cnc2ccccc2c1Nc1ccc(N2CCOCC2)cc1	28%
O=C(O)c1ccnc(-c2ccnc(NCCN3CCCCC3=O)n2)c1	-3%
CS(=O)(=O)N1CCC(C2CCN(Cc3cccs3)C2)CC1 (stereo not drawn)	13µM*
COc1ccc(CN2CCN(CC(N)=O)CC2CCO)c(F)c1 (stereo not drawn)	-3%
NC(=O)C1(c2nc(C3CCOC3)nn2CC2CCCCC2)CC1 (stereo not drawn)	-14%
CC(=O)N1CCC2(CC1)CN(C(=O)NC(C)C)Cc1ccccc1O2	9%
Cc1ccc(-n2cc(CN3CCN(C)C(CCO)C3)cn2)cc1 (stereo not drawn)	-22%
CN1CCc2c(sc(NC(=O)CSc3ccc(F)cc3)c2-c2nc3ccccc3s2)C1	13µM*
CCCN1CCCC2(Cc3ccccc3CN(C(=O)Cc3ccccc3)C2)C1 (stereo not drawn)	6.3µM*
O=C(N[C@H]1CCN2C(=O)c3cc(-c4ccc(Cl)cc4)ccc3NC(=O)[C@H]12)c1cccs1	-17%
Cn1c(CCNC(=O)C23CCCC=C2N(Cc2ccccc2)C(=O)CC3)nc2ccccc21 (stereo not drawn)	i
Cc1ccc(-c2nc3ccccn3c2Nc2ccc3c(c2)OCCO3)o1	-20%
C=CCN1CCN(C(=O)[C@@H]2Cc3c[nH]c4cccc(c34)[C@H](CC(C)C)N2)CC1	11µM*
COc1ccc(OCC(=O)N2CCCC3(C2)Nc2cccnc2NC3=NC2CCCC2)cc1 (stereo not drawn)	i[5.79 µM]
O=C(c1ccc(=O)[nH]c1)N1C[C@@H](CN2CCCC2)[C@@H](CO)C1	0%
COc1ccc(-n2nc(C(=O)N(C)c3cc(C)ccc3C)c3c4ccccc4n(C)c3c2=O)cc1Cl	22%
O=C(CCc1ccccc1)N1CCC(CCOc2ccccc2F)C1 (stereo not drawn)	i
O=C(NC[C@H]1O[C@@H](CC(=O)N2CCN(c3ccccc3)CC2)[C@H](O)[C@@H]1O)Nc1cccc(F)c1	i
COc1ccc(C(=O)NCc2nnc3ccc(-c4ccc(C)c(C)c4)nn23)cc1F	-16%
Cc1ccc(C)c(NC(=O)N2CCCC(c3noc(COc4ccccc4F)n3)C2)c1 (stereo not drawn)	i
N#Cc1cccc(CN2CCCCCNC(=O)[C@@H]3CCC[C@@H]32)c1	-9%
SMILES	Pf Dd2 growth
CNS(=O)(=O)c1cc(-c2nnc(Nc3cc(C)ccc3C)c3ccccc23)ccc1C	5µM*
CC(=O)Nc1ccc(CN2CCC(c3nc4ccc(F)cc4c(=O)[nH]3)CC2)cc1	-23%
Cc1nc(C)c(C(=O)N2CCC(c3noc(-c4cnccn4)n3)C2)s1 (stereo not drawn)	i[5.79 µM]
CCCc1noc(CN(C)C(/C=C/c2ccccc2)C(=O)O)n1 (stereo not drawn)	5%
COc1cc(C2c3c(-c4ccccc4O)n[nH]c3C(=O)N2Cc2ccncc2)ccc1O (stereo not drawn)	-5%
O=C(NCC1CCN(Cc2ccccn2)C1)Nc1ccccc1Cl (stereo not drawn)	i
Cc1cc(C(F)(F)F)nc(CNc2cc(C3CC(O)C3)nc(N)n2)n1 (stereo not drawn)	-20%
Cc1ccc2nc(N3CCC(C(=O)N4CCN(c5cccc(C)c5C)CC4)CC3)[nH]c2c1	-7%
O=C(c1ccncc1)N1CCCC(COc2ccccc2C(=O)N2CCOCC2)C1 (stereo not drawn)	-5%
CN(C)C(=O)c1noc2c1CN(C(=O)C1COc3ccccc3C1)CC2 (stereo not drawn)	-8%
O=C1NCCCCCN(Cc2ccc(F)cc2F)[C@H]2CCC[C@@H]12	i
COc1ccc(OCC(=O)N2CCN(C(=O)c3cc(OC)c(OC)c(OC)c3)CC2)cc1	17%
Cn1ncc(N2CCN(CC3(O)CNCCOC3)CC2)cc1=O (stereo not drawn)	-4%
CCCCNC(=O)CC(c1cccc(OC)c1)c1c[nH]c2ccccc12 (stereo not drawn)	i
COC(=O)[C@@H](Cc1c[nH]c2ccccc12)NC(=O)[C@H]1CNCCN1S(=O)(=O)c1ccccc1	i
O=c1[nH]c(C2CCCN(Cc3ccccc3)C2)nn1-c1ccccc1 (stereo not drawn)	-22%[44.1 µM]
Cc1ccc(CNC(=O)c2ccc3nc(N4CCCCC4)sc3c2)cc1	-8%
COc1ccc2nc(C[C@@H]3C[C@@H](C(C)C)[C@H](CNCc4ccccn4)C=C3C)[nH]c2c1	0.63µM*
COCCN1C(=O)[C@@H]2C[C@@H](CN2C2CCCC2)Oc2ccccc21	-30%[44.1 µM]
CCN(CC)CCCNC(=O)c1nn(C)c2c1CSc1ccccc1-2	5.6µM*
CC(C)(C)NC(=O)CCSc1nc(-c2ccc3c(c2)OCO3)cc(C(F)(F)F)n1	i
